Bioassay records as filed in PubChem BioAssay.
LMNA splice mod: changes lamin A minigene splicing in HeLa cells | HeLa LMNA splicing GFP/RFP minigene ratio, 48 h | Potency, µM (top dose mostly 46.1 µM), for the others: at the top dose ratio change, negative = inhibition, actives largely listed as inhibitors | 200,000 tested, 0.01% active | AID 1487; active = well fitted inhibition curve with a large enough effect in the signal ratio, with a control signal flat, not every such curve was filed as active; inconclusive = small, poorly fitted or top-dose-only effect, or effect the other way, or a change in a side signal; the % refers to the signal ratio; note: % is set by controls: 0 for no effect and ±100 for the full control effect
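S3 HeLa cells stably expressing lamin A-EGFP splicing minigene plus DsRed2, 600 cells/well, 48 h compound exposure at 37C. Laser-scanning cytometry; analysed as GFP (500-530 nm)/RFP (575-640 nm) total intensity ratio; 0.5% DMSO vehicle.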
HTT aggregate: inhibitors of mutant huntingtin aggregate formation in PC12 cells; PC12 HttQ103-GFP aggregates, Acumen cytometry, 40 h; Potency, µM (top dose mostly 46.1 µM), for inactives: at the highest dose activity change, negative = inhibition, usual class: inhibitors; 220,000 tested, 1.1% active; AID 1688; note: % is set by controls: 0 for no effect and ±100 for the full control effect; nearly all actives have a fitted effect of over 60% in size
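PC12/HTTQ103-GFP, ecdysone-inducible; teb 100 nM; cpd qHTS titration; GFP aggregates read on laser cytometer, Ex 488/Em 500-530 nm.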
Luc counter: blocks Kinase-Glo luciferase, a counter-screen artifact; Kinase-Glo luciferase, ATP luminescence, 8 min; AID 1379; 200,000 tested, 0.28% active; Potency, µM (titrated, usually from 38.3 µM), for inactives: top-dose activity change, negative = inhibition, hits mostly inhibitors; note: % is set by controls: 0 for no effect and ±100 for the full control effect; nearly all actives have a fitted effect of over 60% in size
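Compounds were added to a substrate mix at pH 7.2 (50 mM imidazole, 10 uM ATP, within the enzyme's linear range), followed by Kinase-Glo detection reagent; luminescence was measured after 8 minutes at ambient temperature.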
HPGD block: inhibitors of human 15-hydroxyprostaglandin dehydrogenase (HPGD) | 150,000 tested, 4.3% active | P15428 | purified HPGD, NADH fluorescence kinetic, PGE2 substrate | Potency, µM, for inactives: at the highest dose activity change, negative = inhibition, usual class: inhibitors; active = well fitted inhibition curve with a large enough effect, not every such curve was filed as active; inconclusive = small, poorly fitted or top-dose-only effect, or another doubt; inactive = no such curve, though single readings can be large or run the other way; note: % is set by controls: 0 for no effect and ±100 for the full control effect
Target sequence (P15428 whole entry, looked up): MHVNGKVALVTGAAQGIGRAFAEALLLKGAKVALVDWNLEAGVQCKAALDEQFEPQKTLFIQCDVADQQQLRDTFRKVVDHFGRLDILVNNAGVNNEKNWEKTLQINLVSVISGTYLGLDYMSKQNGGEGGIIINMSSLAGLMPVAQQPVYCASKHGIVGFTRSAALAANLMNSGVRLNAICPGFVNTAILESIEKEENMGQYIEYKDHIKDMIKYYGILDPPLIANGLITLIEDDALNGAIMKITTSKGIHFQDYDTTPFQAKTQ
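20 nM HPGD preincubated 15 min at room temperature with compound in 50 mM Tris-HCl pH 8, 0.01% Tween 20. Started with 1 mM NAD+ and 30 uM prostaglandin E2; NADH fluorescence (360/450 nm) read 5 times over 30-s intervals, last minus first.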
HTT ATP protect: Huntington cell model cytoprotection by ATP luminescence; PC12 HTT-Q103 induced, cytoprotection, ATP luminescence, 40 h; Potency, µM (titrated, usually from 56.4 µM), without a hit: cytoprotection (ATP increase), hits mostly activators; 230,000 tested, 0.14% active; note: % of control where 0% means no effect; nearly all actives have a fitted effect of over 45% in size
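Quantitative HTS on tebufenozide-induced (100 nM) PC12 cells expressing HTTQ103 exon 1–GFP; compounds tested as a concentration series; survival measured via cellular ATP.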
ALDH1A1 inh: blocks purified human ALDH1A1 activity; P00352; Purified ALDH1A1, NADH fluorescence, propionaldehyde substrate; 220,000 tested, 7.3% active; Potency, µM (series often up to 75.3 µM), for the others: at the highest dose activity, negative = inhibition, most hits filed as inhibitors; active = well fitted inhibition curve with a large enough effect, not every such curve was filed as active; inconclusive = small, poorly fitted or top-dose-only effect, or another doubt; inactive = no such curve, though single readings can be large or run the other way;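 note: plate controls were no enzyme wells and a reference inhibitor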
Starred values were filed as active, the others as inactive; [ ] = another dose, or the depositor's remark. Sampled rows, rich in hits. Any-hit rate of the full collection: about 9%. Unless noted, calls come from the whole dose curve; as a rule, active = well fitted curve in the direction sought with a large enough effect; inconclusive = small, poorly fitted or top-dose-only effect, or another doubt; inactive = no such curve, though single readings can be large; an effect the other way counts as inactive or inconclusive. Potency is the fitted concentration of half-maximal effect.

What do the screens show for `CC(C)CCn1c(Oc2ccccc2Cl)nc2c1c(=O)n(C)c(=O)n2C`?
LMNA splice mod: 3%; HTT aggregate: inconclusive; Luc counter: 0%; HPGD block: -6%; HTT ATP protect: -31%; ALDH1A1 inh: inconclusive

What do the screens show for `Cc1ccn2c(Nc3ccc4c(c3)OCO4)c(-c3ccccn3)nc2c1`?
LMNA splice mod: inconclusive; HTT aggregate: -18%; Luc counter: -10%; HPGD block: -19%; HTT ATP protect: -21%[10 µM]; ALDH1A1 inh: -4%

Results for CCN1CCN(C(=O)c2ccc(OC)c(S(=O)(=O)Nc3ccc(C)cc3)c2)CC1 ?
LMNA splice mod: -1%[46 µM]; HTT aggregate: 12%; Luc counter: 1%; HTT ATP protect: 14%; ALDH1A1 inh: -2%

Results for CCCCCC(=O)Nc1ccc(Cc2ccncc2)cc1 ?
LMNA splice mod: 7%; HTT aggregate: -25%; Luc counter: 1%; HPGD block: inconclusive; HTT ATP protect: -13%[1.9 µM]; ALDH1A1 inh: 3%

Results for CC(=O)Nc1cccc(NS(=O)(=O)Cc2ccc(Cl)cc2)c1 ?
LMNA splice mod: 8%; HTT aggregate: -14%; Luc counter: -2%; HPGD block: -13%; HTT ATP protect: -15%[0.074 µM]; ALDH1A1 inh: 28µM*

What do the screens show for `COc1ccc(Nc2nc(N)nc(CSc3n[nH]c(-c4ccccc4)n3)n2)cc1`?
LMNA splice mod: -16%; HTT aggregate: 4%; Luc counter: -7%; HPGD block: 22µM*; HTT ATP protect: -27%; ALDH1A1 inh: 2%

What do the screens show for `COc1ccc(/C=N/n2cnn(Cc3ccccc3Cl)c2=S)cc1`?
LMNA splice mod: -6%[46 µM]; HTT aggregate: 1%; Luc counter: 2%; HTT ATP protect: -11%[10 µM]; ALDH1A1 inh: 10µM*

Results for COc1ccc(CSc2nc3ccccc3[nH]2)cc1 ?
LMNA splice mod: 15%; HTT aggregate: -24%; Luc counter: 8.9µM*; HPGD block: -20%; HTT ATP protect: -100%; ALDH1A1 inh: 0%

How did CCOC(=O)Cn1c(=O)c2c(nc(N3CCCCC3)n2Cc2ccccc2)n(C)c1=O do in these assays?
LMNA splice mod: inconclusive; HTT aggregate: 0%; Luc counter: 2%; HPGD block: -10%; HTT ATP protect: -37%; ALDH1A1 inh: 14µM*

Results for O=C(NCC1OCCc2ccccc21)C1COc2ccccc2O1 (stereo not given) ?
HTT aggregate: -5%; Luc counter: 3%; HTT ATP protect: -40%; ALDH1A1 inh: 9%

What do the screens show for `COC(=O)c1ccc2c(c1)sc(=NC(=O)c1ccc(S(=O)(=O)N3CCCCC3)cc1)n2C`?
LMNA splice mod: 1%[46 µM]

How did CCC(CC)NC(=O)COC(=O)c1cc(Br)ccc1Cl do in these assays?
LMNA splice mod: -4%; HTT aggregate: -5%; Luc counter: -1%; HPGD block: 32µM*; HTT ATP protect: 3%[10 µM]; ALDH1A1 inh: 4%

How did CNc1nc(-c2ccccc2Cl)nc2ccccc12 do in these assays?
LMNA splice mod: -4%; Luc counter: 1%; HPGD block: -6%; HTT ATP protect: -18%; ALDH1A1 inh: 0%

How did Cc1ccc(C)n1-c1ccc(C(=O)Nc2ccccc2F)cc1 do in these assays?
HTT aggregate: -3%; Luc counter: -6%; HTT ATP protect: -65%; ALDH1A1 inh: inconclusive

What do the screens show for `CCNC(=O)C1CCN(S(=O)(=O)c2ccc(F)cc2)CC1`?
LMNA splice mod: -4%; HTT aggregate: 17%; Luc counter: -3%; HPGD block: -4%; HTT ATP protect: -15%[10 µM]; ALDH1A1 inh: 0%

Results for COc1cccc(C(=O)C(C#N)=C(SC)SC)c1 ?
HTT aggregate: 4%[9.22 µM]; HTT ATP protect: -34%[10 µM]; ALDH1A1 inh: 7.1µM*

Results for Cc1cccc(Nc2n[nH]c(=S)s2)c1C ?
LMNA splice mod: 10%; HTT aggregate: 22%; Luc counter: -3%; HPGD block: 10µM*; HTT ATP protect: -20%; ALDH1A1 inh: 3.5µM*

What do the screens show for `Clc1ccc(-c2nn3c(-c4ccccc4)nnc3s2)cc1`?
LMNA splice mod: 9%; HTT aggregate: -16%[9.22 µM]; Luc counter: -1%; HPGD block: inconclusive; HTT ATP protect: -25%[0.074 µM]; ALDH1A1 inh: inconclusive

What do the screens show for `O=C(COC(=O)/C=C/c1ccccc1[N+](=O)[O-])NC1CC1`?
HTT aggregate: 8%; Luc counter: 1%; HTT ATP protect: -45%; ALDH1A1 inh: -2%

Results for COCCn1c(SCC(=O)N2CCc3ccccc3C2)nc2ccccc2c1=O ?
LMNA splice mod: -5%; HTT aggregate: 9%; Luc counter: 4%; HPGD block: -3%; HTT ATP protect: 5%[1.9 µM]; ALDH1A1 inh: -12%

How did COCCNc1c([N+](=O)[O-])c(=O)n(-c2ccccc2)c2ccccc12 do in these assays?
LMNA splice mod: -3%; HTT aggregate: -11%; Luc counter: -2%; HPGD block: -7%; HTT ATP protect: 5%[10 µM]; ALDH1A1 inh: inconclusive

How did COc1ccccc1Nc1ccc(Nc2ccccc2OC)nn1 do in these assays?
LMNA splice mod: -19%; HTT aggregate: 1%; HTT ATP protect: -7%[10 µM]; ALDH1A1 inh: inconclusive

How did COc1cc(-c2cc(=O)c3c(O)c(OC)c(OC)c(O)c3o2)ccc1O do in these assays?
HTT aggregate: 3%[9.22 µM]; HTT ATP protect: -9%[10 µM]; ALDH1A1 inh: 28µM*

What do the screens show for `Cc1ccc(C(=O)Nc2ccc3c(c2)OCO3)cc1NC(=O)c1ccco1`?
LMNA splice mod: -3%[46 µM]; HTT aggregate: 13%; Luc counter: 2%; HTT ATP protect: -1%[10 µM]; ALDH1A1 inh: inconclusive

How did CCOCc1nnc(NC(=O)c2cccs2)s1 do in these assays?
LMNA splice mod: -4%; HTT aggregate: -14%; Luc counter: 2%; HPGD block: -19%; HTT ATP protect: 11%; ALDH1A1 inh: -2%

What do the screens show for `O=C1/C(=C/Nc2cccc([N+](=O)[O-])c2)CCc2ccccc21`?
LMNA splice mod: 8%; HTT aggregate: 10%; Luc counter: -2%; HPGD block: -15%; HTT ATP protect: 33%[10 µM]; ALDH1A1 inh: inconclusive

How did CC(=O)Nc1ccc(-c2nnc(SCC(=O)Nc3ccc4c(c3)oc3ccccc34)n2C)cc1 do in these assays?
LMNA splice mod: -4%[0.0737 µM]; HTT aggregate: 10%; Luc counter: -4%; HPGD block: -19%; HTT ATP protect: -35%; ALDH1A1 inh: 0.4µM*
